# According to ChEMBL document CHEMBL3988442, “University of Dundee, Small-Polar-MMV Screening Library” (2021):
# Out of some 69,000 compounds screened, about 1,000 (1.4%) showed an effect of 50% or more. The full list was thinned out, with strong results kept by preference.
# Tested on: Leishmania donovani
# Experiment: Leishmania intramacrophage assay
# Format: functional, organism-based
# Design: scale not given: in the data most compounds retested in dose-response had high values
compound,measurement,setting,value
COc1ccc(C(=O)Nc2c(C(=O)N(C)C)nn(C)c2C)cc1,Percent Effect,"30.3 µM, […]",25.81%
O=C1CC(c2ccsc2)c2snc(C(=O)O)c2N1 (stereo unspecified),Percent Effect,"30.3 µM, […]",9.625%
Cc1ccc(-c2nnc(SCC(=O)O)n2-c2ccc(C)cc2)cc1,Percent Effect,"30 µM, 30.03 µM",5.804%
CNc1nc(C)cc(NC2CCCN(C3Cc4ccccc4C3)C2)n1 (stereo unspecified),Percent Effect,"30.3 µM, […]",58.16%
Cc1ccc(NC2CCCN(C3Cc4ccccc4C3)C2)nn1 (stereo unspecified),Percent Effect,"30.3 µM, […]",23.72%
CNc1cc(C)nc(NC2CCCN(C3Cc4ccccc4C3)C2)n1 (stereo unspecified),Percent Effect,"30.3 µM, […]",32.54%
CN1CCN(C2CCN(Cc3nnc(C(C)(C)C)o3)CC2)C1=O,Percent Effect,30 µM,6.935%
COc1cc(CNCCc2nc(C)cs2)cc2c1OCCO2.Cl,Percent Effect,"30 µM, 30.03 µM",9.472%
COc1cccc(CN(C)C(C)c2ccco2)c1OCCn1ccnc1 (stereo unspecified),Percent Effect,"30.3 µM, […]",23.12%
CCN(CC(=O)N(C)C)C(=O)c1ccc(-c2nc(C)cs2)cc1,Percent Effect,"30.3 µM, […]",-16.68%
CCCN(CC(=O)NC)C(=O)c1ccc(-c2nc(C)cs2)cc1,Percent Effect,"30.3 µM, […]",37%
CCCN(CC(=O)N(C)C)C(=O)c1ccc(-c2nc(C)cs2)cc1,Percent Effect,"30.3 µM, […]",65.78%
Cc1cc(C2CCCN2Cc2cc(=O)n(C)c(=O)n2C)on1 (stereo unspecified),Percent Effect,"30 µM, 30.03 µM",-11.72%
COc1ccc(S(=O)(=O)NCCCc2nnc3nc(C)cc(C)n23)cc1,Percent Effect,"30.3 µM, […]",5.677%
CC(C)n1cnnc1SCCN(C)c1ccccc1,Percent Effect,"30.3 µM, […]",-1.184%
CN(C)CCN(C)C(=O)Cn1cccc2cc(-c3ccc(F)cc3)nc1-2,Percent Effect,"30.3 µM, […]",78.9%
COc1ccc(-c2cc3cccn(CC(=O)N4CCOCC4)c-3n2)cc1,Percent Effect,"30.3 µM, […]",23.65%
O=C(Cn1cccc2cc(-c3ccc(F)cc3)nc1-2)N1CCC(O)CC1,Percent Effect,"30.3 µM, […]",2.575%
CC(C)(C)c1ncc2c(n1)CN(c1cc(NCCO)nc(N)n1)C2,Percent Effect,"30.3 µM, […]",34.79%
O=C(C1CC(=O)N(c2n[nH]c3cc(Br)ccc23)C1)N1CCOCC1 (stereo unspecified),Percent Effect,"30.3 µM, […]",-3.266%
CC(C)CCNC(=O)c1ccc(Cl)c(NS(C)(=O)=O)c1,Percent Effect,"30.3 µM, […]",6.444%
O=C(Cc1ccsc1)N1C[C@@H]2CN(Cc3ccoc3)CCO[C@@H]2C1.O=C(O)C(F)(F)F,Percent Effect,"30 µM, 30.03 µM",9.64%
COCCCNC(=O)CN(C)C(=O)c1ccc(OC)cc1O,Percent Effect,30 µM,24.99%
COc1ccc(OCCN(C)C(=O)c2ccc(OC)cc2O)cc1,Percent Effect,"30.3 µM, […]",55.32%
COCCN(C)C(=O)c1ccc(OC)cc1O,Percent Effect,"30 µM, 30.03 µM",-17.55%
CCN(C)C(=O)CN1CCC(c2cc(N3CCOCC3)nc(C)n2)CC1,Percent Effect,"30.3 µM, […]",-1.668%
Nc1cc(N2CCC(c3cc(Cc4ccccc4)n[nH]3)CC2)ccn1,Percent Effect,"30.3 µM, […]",96.12%
Nc1nc(O)cc(N2CCC(c3cc(Cc4ccccc4)n[nH]3)CC2)n1,Percent Effect,"30.3 µM, […]",4.937%
NC(=O)NCCC(=O)N1CCC(c2cc(Cc3ccccc3)n[nH]2)CC1,Percent Effect,"30.3 µM, […]",-20.51%
Cc1ccc(N2CCC(c3cc(Cc4ccccc4)n[nH]3)CC2)nn1,Percent Effect,"30.3 µM, […]",15.09%
Nc1nccc(N2CCC(c3cc(Cc4ccccc4)n[nH]3)CC2)n1,Percent Effect,"30.3 µM, […]",63.85%
Cc1cc(CN2CCC(c3cc(Cc4ccccc4)n[nH]3)CC2)[nH]n1,Percent Effect,"30.3 µM, […]",26.02%
COc1ccc(CN2CCCCC2c2n[nH]cc2-c2cc(C)no2)cc1.Cl (stereo unspecified),Percent Effect,"30.3 µM, […]",-16.67%
CCn1ncc2c1CCCC2NCc1cc(OC)cc(OC)c1 (stereo unspecified),Percent Effect,30 µM,1.972%
Cc1nc(C2(O)CCCNCC2)sc1CCOc1ccc(F)cc1.Cl (stereo unspecified),Percent Effect,"30.3 µM, […]",8.294%
Cc1nccc(CNC(=O)NCCOc2ccc(F)c(F)c2)n1,Percent Effect,"30 µM, 30.03 µM",3.237%
Cc1nc(C2(O)CCCNCC2)sc1CCOc1ccc(F)c(F)c1.Cl (stereo unspecified),Percent Effect,"30.3 µM, […]",85.82%
Cc1cc(CNC(=O)NCCOc2ccc(F)c(F)c2)on1,Percent Effect,"30.3 µM, […]",0.6606%
CC1(C(=O)NCc2cccnc2Oc2ccc(F)c(F)c2)CCCNC1 (stereo unspecified),Percent Effect,"30.3 µM, […]",-16.47%
CC(=O)NCc1nnn2c1CN(c1ncc(C)cn1)CCC2,Percent Effect,"30.3 µM, […]",22.68%
O=C(NC[C@]12COC[C@H]1CN(Cc1nccs1)C2)c1cscn1.O=C(O)C(F)(F)F,Percent Effect,"30.3 µM, […]",14.84%
CNC(=O)C1CN(Cc2ccc(C#N)cc2F)c2ccccc2O1 (stereo unspecified),Percent Effect,"30.3 µM, […]",34.5%
COCC1c2c(cnn2C)CCN1C(=O)c1cccn1C.O=C(O)C(F)(F)F (stereo unspecified),Percent Effect,"30.3 µM, […]",51.46%
COc1ccc(OC)c(Nc2nc3c(C)nn(C)c3c(=O)n2C)c1,Percent Effect,"30.3 µM, […]",46.31%
COc1ccccc1CNCc1nn(-c2ccccc2)c2c1CCC2,Percent Effect,"30.3 µM, […]",72.37%
Cc1csc(CCNC(=O)N2CCC(NC(=O)OC(C)(C)C)CC2)n1,Percent Effect,"30.3 µM, […]",-5.066%
O=C(NCCc1ccc(F)cc1)C1CN(C(=O)Cn2cncn2)C1,Percent Effect,"30.3 µM, […]",19.84%
O=C(c1ccc(O)c(Cl)c1)N1C[C@@H](CN2CCCCCC2)[C@@H](CO)C1,Percent Effect,"30.3 µM, […]",-29.45%
CN1CC(=O)N(c2ccccc2)CC12CCN(C(=O)c1cnccn1)C2.O=C(O)C(F)(F)F (stereo unspecified),Percent Effect,"30.3 µM, […]",4.293%
O=c1[nH]ncc(NCCOc2ccc3c(c2)OCO3)c1Cl,Percent Effect,"30.3 µM, […]",33.23%
CO[C@H]1CN(C(=O)c2ccc(-c3ccccc3)[nH]2)CC[C@H]1N,Percent Effect,"30.3 µM, […]",45.29%
